Molecules are shown by their SMILES. Values without a mark were called inactive. Results filed as inconclusive are left out. The source made the active and inactive calls. Unless noted, calls follow the shape of the dose curve; as a rule, active = well fitted curve in the direction sought with a large enough effect; inconclusive = small, poorly fitted or top-dose-only effect, or another doubt; inactive = no such curve, though single readings can be large; an effect the other way counts as inactive or inconclusive. Some results are limits rather than exact numbers.

Assay [1] is described as follows: AP1 Signaling Pathway (AID 357; active = well fitted curve in either direction with a large enough effect, not every such curve was filed as active;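 also: ME-180 reporter cells stimulated with EGF at its EC50 level; % is scaled to controls: 0 for no effect and ±100 for the full control effect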). The following applies: ME-180 AP-1-bla reporter, EGF-induced, beta-lactamase ratio, 5 h; at 17.2 µM (top of the series). The gist of the method: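 In this screen, ME-180 cells in Opti-MEM with 0.5% dialyzed FBS received EC50 EGF and compound titrations for 5 h. AP-1 reporter beta-lactamase was detected via CCF4 ratio, giving AC50 for positive and negative modulators.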

A short description of assay [2]: Stat Signaling Pathway (AID 446; active = well fitted curve in either direction with a large enough effect, not every such curve was filed as active;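 also: ME-180 cervical cancer cells given 40 pM IL-6 alongside compound; SIE-controlled beta-lactamase reporter measured as 460/530 nm FRET emission ratio; % is scaled to controls: 0 for no effect and ±100 for the full control effect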). Conditions: ME-180 (cervical carcinoma) SIE beta-lactamase reporter, IL-6 stimulated, 5 h; at 17.2 µM (top of the series). The gist of the method:
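FRET read-out (405 nm excitation, 460/530 nm emission) of a beta-lactamase reporter under a STAT-inducible element in ME-180 cervical carcinoma cells. Cells with compound receive 40 pM IL-6 for 5 h. Values are normalised to AC90 stimulation and AC90 JAK-inhibitor controls.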

Assay [3] has as its target Glucocorticoid receptor (Homo sapiens) (UniProt P04150). Nature of the assay: GR-GFP Redistribution (AID 450;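 active = compounds whose dose series gives a full or clear partial fitted curve of increased nuclear translocation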; also: potency is read from the fitted curve at half-maximal effect). The following applies: U2OS GR-GFP nuclear translocation, laser cytometry, 2 h.
Assay [4] in a line: NFAT Signaling Pathway (AID 444; active = well fitted curve in either direction with a large enough effect, not every such curve was filed as active;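 also: carbachol stimulus at about its EC50 of 1 µM final; % is scaled to controls: 0 for no effect and ±100 for the full control effect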). The following applies: Jurkat NFAT-bla M1, carbachol, beta-lactamase ratio, 5 h; at 17.2 µM (top of the series). The gist of the method: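 Jurkat cells with NFAT-driven β-lactamase reporter and co-expressed M1 receptor, stimulated with carbachol (final 1 uM, ~EC50), compound titration, 5 h at 37 °C. CCF4 loaded 1 h at RT; 460/530 nm ratio gave %activity and AC50.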

A short description of assay [5]: Cell Viability - BJ (AID 421; calls by dose curve;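 also: potency is read from the fitted curve at half-maximal effect; cells exposed to compound for 40 hours at 37 °C before readout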). Conditions: BJ fibroblast viability, qHTS. The gist of the method: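 Cytotoxicity as drop in intracellular ATP (CellTiter-Glo, 20 min RT) after 40 hr compound exposure of BJ fibroblasts at 37 °C. Titrations scaled between DMSO and 100 uM tamoxifen, Hill-fitted for AC50.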
Assay [6] is described as follows: Cell Viability - Jurkat (AID 426;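 active = dose-dependent loss of cell ATP signal giving a full or clear fitted curve, ranked by lower potency value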; also: potency is read from the fitted curve at half-maximal effect). The following applies: qHTS. The gist of the method:
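Cytotoxicity taken as drop in cellular ATP (CellTiter-Glo luminescence, 20 min room temperature) after 40 hr, 37C treatment of 5000 Jurkat Clone E6-1 cells per well; concentration-response fitted with Hill equation for AC50.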
On the technique in general: Quantitative high-throughput screening tests each substance at several concentrations.

Assay [7] in a line: Cell Viability - Hek293 (AID 427;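 active = compounds whose dose-response curve shows a full or clear partial loss of cell viability, called from curve shape rather than a numeric limit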;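 also: potency is read from the fitted curve at half-maximal effect; cells exposed to compound for 40 hours at 37 °C before reading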). Conditions: qHTS. In outline:
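Luminescent ATP content (CellTiter-Glo, 20 min at room temperature) was measured after a 40 hr, 37 °C compound exposure of HEK293 cells. AC50 values came from Hill-equation fits of qHTS concentration-response data normalized to DMSO and 100 uM tamoxifen.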

Assay [8] is described as follows: Cell Viability - HepG2 (AID 433; calls by dose curve;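 also: potency is read from the fitted curve at half-maximal effect; potency for ATP loss meaning cytotoxicity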). Conditions: qHTS. In outline:
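HepG2 cells, 1500 per well, treated 40 hr at 37 °C in complete medium; viability from intracellular ATP by CellTiter-Glo luminescence. Normalized to DMSO and 100 uM tamoxifen; AC50 from Hill fit of qHTS concentration-response.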

The nature of assay [9]: Cell Viability - MRC5 (AID 434; calls by dose curve;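 also: potency is read from the fitted curve at half-maximal effect; potency reflects cytotoxicity seen as loss of intracellular ATP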). The following applies: MRC5 lung fibroblast viability, qHTS. The gist of the method: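 ATP luminescence read-out (CellTiter-Glo, 20 min RT) after 40 hr, 37 °C compound exposure of 1500 MRC5 cells/well. Data normalized to DMSO (basal) and 100 uM tamoxifen (100% inhibition); AC50 from standard Hill equation.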
The nature of assay [10]: Cell Viability - SK-N-SH (AID 435; calls by dose curve; also: potency is read from the fitted curve at half-maximal effect). Conditions: SK-N-SH neuroblastoma cell viability qHTS. In outline: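 SK-N-SH neuroblastoma cells (1500/well) treated 40 h at 37 °C in complete medium; viability read as cellular ATP by CellTiter-Glo luminescence. Normalized to DMSO and 100 uM tamoxifen; AC50 from Hill fits of qHTS concentration-response.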
For assay [11], the target named is Mitogen-activated protein kinase 10 (Mus musculus) (UniProt Q61831). Nature of the assay: JNK3 AlphaScreen Assay (AID 530; active = well fitted curve in either direction with a large enough effect, not every such curve was filed as active;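 also: kinase came from lysate of stimulated human HepG2 cells; signal reports phosphorylation of biotinylated GST-cJun 1-79 at Ser73 with 10 µM ATP; % is scaled to controls: 0 for no effect and ±100 for the full control effect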). The following applies: JNK3 lysate, c-Jun phosphorylation; series mostly up to 57.1 µM. The gist of the method:
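Activity was read by AlphaScreen after JNK3-containing HepG2 lysate (cytokine pre-activated) phosphorylated biotinylated GST-cJun with 10 uM ATP at room temperature. Phospho-Ser73 cJun antibody with Protein-A acceptor beads provided detection.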

Assay [12] in a line: Cell Viability - NIH 3T3 (AID 541).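 Also: plate controls were DMSO alone for no effect and tamoxifen positive control for full effect; nearly all actives have a fitted effect of over 25% in size.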 Conditions: NIH 3T3 cell viability, qHTS; activity change, negative = cytotoxicity: at 92.2 µM (top of the series). The gist of the method: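 Intracellular ATP (CellTiter-Glo luminescence, 20 min at room temperature) measured after 40 hr compound exposure at 37 °C of 1000 NIH 3T3 mouse fibroblasts/well in complete medium; AC50 derived by Hill-equation modelling of qHTS concentration-response curves.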

Assay [13] in a line: Cell Viability - HUV-EC-C (AID 542). Also: % is scaled to controls: 0 for no effect and ±100 for the full control effect; nearly all actives have a fitted effect of over 35% in size. Conditions: HUV-EC-C endothelial cell viability, qHTS; series mostly up to 92.2 µM. In outline:
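CellTiter-Glo luminescence measured ATP loss in HUV-EC-C cells (1000/well) after 40 hr compound exposure at 37 °C, in complete culture medium. Concentration-response data were Hill-fitted to give AC50.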

Assay [14] can be described thus: Cell Viability - H-4-II-E (AID 543). Also: nearly all actives have a fitted effect of over 35% in size. Also: potency is read from the fitted curve at half-maximal effect. Conditions: H-4-II-E rat hepatoma viability; series mostly up to 92.2 µM. The gist of the method:
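CellTiter-Glo luminescence (intracellular ATP) measured after 40 h compound exposure at 37 °C in H-4-II-E rat hepatoma cells seeded at 1500/well. Values are AC50s fitted with the standard Hill equation.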

A short description of assay [15]: Cell Viability - SH-SY5Y (AID 544).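 Also: 0% = DMSO alone and -100% = 100 µM tamoxifen; nearly all actives have a fitted effect of over 55% in size.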 The following applies: SH-SY5Y neuroblastoma cell viability; series mostly up to 92.2 µM. In outline: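 Cytotoxicity measured via ATP-dependent luciferase luminescence (CellTiter-Glo) following 40 h, 37 °C exposure of 1500 SH-SY5Y cells per well. Concentration-response data were fitted with the standard Hill equation to give AC50.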

Assay [16] in a line: Cell Viability - Renal Proximal Tubule (AID 545).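 Also: 0% = DMSO only and -100% = 100 µM tamoxifen; nearly all actives have a fitted effect of over 40% in size.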 The following applies: renal proximal tubule cells viability, primary cells of rat origin; series mostly up to 91.7 µM. The gist of the method:
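Rat renal proximal tubule primary cells, 1000/well, exposed to compounds for 40 hr at 37 °C in complete medium; cellular ATP read by CellTiter-Glo luminescence. AC50 from concentration-response fitted with standard Hill equation.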

Assay [17] is described as follows: Cell Viability - Mesenchymal (AID 546).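 Also: cells exposed to compound for 40 hours before reading; 0% = DMSO only and -100% = 100 µM tamoxifen.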 The following applies: mesenchymal cells viability, qHTS; series mostly up to 91.7 µM. The gist of the method:
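Human renal mesenchymal cells (glomerulus-derived), 1000 cells/well, 5 hr 37 °C pre-incubation; compound 40 hr, 37 °C; CellTiter-Glo, 20 min RT; luminescence; AC50 via Hill equation.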

Chain of Glucocorticoid receptor (Homo sapiens) (P04150 whole entry, looked up): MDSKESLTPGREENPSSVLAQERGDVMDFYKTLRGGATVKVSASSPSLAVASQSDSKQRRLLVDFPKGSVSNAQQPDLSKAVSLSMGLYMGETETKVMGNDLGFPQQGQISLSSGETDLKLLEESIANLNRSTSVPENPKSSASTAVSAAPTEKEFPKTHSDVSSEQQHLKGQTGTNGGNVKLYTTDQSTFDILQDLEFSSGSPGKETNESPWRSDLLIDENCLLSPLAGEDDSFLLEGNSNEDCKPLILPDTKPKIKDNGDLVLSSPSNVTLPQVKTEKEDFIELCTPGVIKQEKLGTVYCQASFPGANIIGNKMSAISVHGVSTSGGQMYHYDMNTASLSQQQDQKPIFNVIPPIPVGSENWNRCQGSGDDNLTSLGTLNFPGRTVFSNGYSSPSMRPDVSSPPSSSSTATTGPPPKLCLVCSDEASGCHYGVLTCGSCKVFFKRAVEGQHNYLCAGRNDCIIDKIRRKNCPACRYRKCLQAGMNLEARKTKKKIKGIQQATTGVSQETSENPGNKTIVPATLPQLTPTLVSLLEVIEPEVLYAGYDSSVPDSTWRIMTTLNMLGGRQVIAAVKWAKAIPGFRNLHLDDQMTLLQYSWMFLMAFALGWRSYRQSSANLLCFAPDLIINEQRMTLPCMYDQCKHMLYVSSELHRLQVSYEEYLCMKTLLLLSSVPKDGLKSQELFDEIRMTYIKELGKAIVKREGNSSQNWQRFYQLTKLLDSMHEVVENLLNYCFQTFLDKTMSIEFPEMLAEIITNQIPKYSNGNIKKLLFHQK

Regarding `CN(C)CCOC(C)(c1ccccc1)c1ccccn1` (stereo not given), the activity change, negative = inhibition in [1] was 4.21%. Further, the activity, negative = inhibition in [2] is 5.21%.

For `CC1=C(/C=C/C(C)=C/C=C/C(C)=C/C(=O)O)C(C)(C)CCC1`, the activity change, negative = inhibition in assay [1] was -14.6%. The Potency in assay [3] is more than 20.6 µM.

For the molecule `NS(=O)(=O)c1cc2c(cc1C(F)(F)F)NC(Cc1ccccc1)NS2(=O)=O` (stereo not given), the results for the activity change, negative = inhibition in assay [1] and in [4] were -11.1% and 0.596%, respectively. Further, in assay [2], the activity, negative = inhibition was 1.32%.

For `CC(COc1ccccc1)NC(C)C(O)c1ccc(O)cc1` (stereo not given), in assay [1], the activity change, negative = inhibition was 9.92%. Moreover, the activity, negative = inhibition in assay [2] is 20.7%. The Potency in [3] was more than 20.6 µM.

With `Cc1cc2nc3c(=O)[nH]c(=O)nc-3n(C[C@H](O)[C@H](O)[C@H](O)CO)c2cc1C`, the Potency in assay [5], in [6], in [7], in assay [8], in assay [9] and in assay [10] was more than 92 µM in each case. Moreover, the Potency result in assay [11], in assay [12], in assay [13], in assay [14], in assay [15] and in assay [16] was “inactive” each time. Also, in assay [17], the outcome was inactive.

As to `O=C(CCCN1CCN(c2ccccn2)CC1)c1ccc(F)cc1`, the activity change, negative = inhibition in assay [1] is 7.66%. Besides, in [2], the activity, negative = inhibition was -8.71%. In addition, the Potency result in [11] was “inactive”.

In the case of `OCC(O)CN1CCN(c2ccccc2)CC1` (stereo not given), the activity change, negative = inhibition in assay [1] is -1.76%; in assay [4] it was 8.65%. Further, in assay [2], the activity, negative = inhibition is 10.1%. Moreover, the Potency in assay [3] was more than 20.6 µM.

On to `Nc1ncnc2c1ncn2[C@@H]1O[C@H](CO)[C@@H](O)[C@H]1O`, for which, in assay [4], the activity change, negative = inhibition is -4.17%. Moreover, the Potency in assay [3] was more than 20.6 µM.

In the case of `COc1ccccc1O`, the Potency in [5], in assay [6], in assay [7], in [8], in assay [9] and in [10] was more than 92 µM in each case. Also, the Potency entry in assay [11], in assay [12], in assay [13], in assay [14], in assay [15] and in assay [16] was “inactive” in each case. The call in assay [17] was inactive.

For the molecule `CNCCC(Oc1ccc(C(F)(F)F)cc1)c1ccccc1` (stereo not given), the activity change, negative = inhibition in assay [1] is 21.9%. Further, the activity, negative = inhibition in assay [2] is 4.05%.

For `CC[C@H]1CN2CCc3cc(OC)c(OC)cc3[C@@H]2C[C@@H]1C[C@H]1NCCc2cc(OC)c(OC)cc21`, the figures for the activity change, negative = inhibition in [1] and in [4] were -119% (active) and -131% (active), respectively. In addition, in [2], the activity, negative = inhibition was -96.7% (active). Besides, the Potency in [3] is more than 20.6 µM.

For the molecule `NCCNCCNCCN`, the Potency in assay [5], in [6], in assay [7], in assay [8], in assay [9] and in assay [10] was more than 92 µM throughout. For the same molecule, the Potency entry in [11], in [12], in assay [13], in [14], in assay [15] and in [16] was “inactive” throughout. For the same molecule, the call in assay [17] was inactive.

With `CNC(=O)Oc1ccc2c(c1)[C@]1(C)CCN(C)[C@@H]1N2C`, the results for the activity change, negative = inhibition in [1] and in assay [4] were 8.81% and 5.79%, respectively. Further, in assay [2], the activity, negative = inhibition is 4.34%.

Regarding `CC12CCC(CC1)C(C)(C)O2`, the Potency in [5], in assay [6], in assay [7], in assay [8], in assay [9] and in assay [10] was more than 92 µM throughout. For the same molecule, the Potency entry in [11], in [12], in [13], in assay [14], in assay [15] and in [16] was “inactive” each time. The call in assay [17] was inactive.

`NC(=O)N/N=C/c1ccc([N+](=O)[O-])o1`: the Potency is more than 92 µM in assay [5], more than 92 µM in assay [9], more than 92 µM in assay [10] and 31.6 µM (active) in [14]. Further, the Potency result in assay [11], in [13], in assay [15] and in [16] was “inactive” each time. For the same molecule, the activity change, negative = cytotoxicity in assay [12] is -81.4% (active). Further, the call in [17] was inactive.

Values taken from PubChem BioAssay (NCATS).
